Molecules are shown by their SMILES. Hit rate of the full screen: of about 39,000 compounds, about 3,300 (8.5%) were called active. The list comes from a sample in which actives are over-represented; it also holds similar structures and randomly drawn compounds.

This experiment deals with HepG2. The experiment in a line: cytotoxicity call (relative viability < 0.9). As to conditions: 10 µM.
As to `COc1ccc2c3c(n(c2c1)C)[C@H](CO)N(C[C@]13CCN(CC1)S(=O)(=O)C)C(=O)CN(C)C`, the cytotoxicity call is “inactive”.
Then `Cc1cccnc1[C@@H](NC(=O)C1CCN(Cc2ccc(Oc3ccccc3)cc2)CC1)c1ccc(F)cc1`, with “inactive”; and `C[C@@H]1CN([C@@H](C)CO)C(=O)Cc2cc(NC(=O)CCN3CCOCC3)ccc2O[C@@H]1CN(C)S(=O)(=O)c1ccccc1`, with “inactive”; and `O=C(NC[C@@H](O)CO)c1c(I)c(C(=O)NC[C@@H](O)CO)c(I)c(N(CCO)C(=O)CO)c1I`, with “inactive”.
Consider `COc1ccc(S(=O)(=O)N(C)C[C@@H]2OCCCC[C@H](C)Oc3ccc(NC(=O)Nc4ccc(C(F)(F)F)cc4)cc3C(=O)N([C@@H](C)CO)C[C@@H]2C)cc1`, for which the cytotoxicity call was “active”.
Then `C[C@@H]1CCCCO[C@@H](CN(C)Cc2ccncc2)[C@H](C)CN([C@@H](C)CO)C(=O)c2cc(NC(=O)Nc3ccc(C(F)(F)F)cc3)ccc2O1`, with “inactive”; and `Cc1cc2nc3c(=O)[nH]c(=O)nc-3n(CC(O)C(O)C(O)CO)c2cc1C` (stereo not drawn), with “inactive”.
The result for `C[C@H](CO)N1C[C@H](C)[C@H](CN(C)Cc2ccc(C(F)(F)F)cc2)Oc2ccc(NC(=O)Nc3ccc4c(c3)OCO4)cc2C1=O` reads “inactive”.
The result for `C[C@@H]1CN([C@@H](C)CO)C(=O)c2cc(NC(=O)C3CCCCC3)ccc2O[C@@H](C)CCCCO[C@H]1CN(C)Cc1ccc(Cl)c(Cl)c1` reads “active”; that for `CN1CCN(C(=O)[C@@H]2[C@@H](C(=O)O)[C@H]3CC[C@H]2O3)CC1`, “inactive”.
As to `COc1ccc(S(=O)(=O)N(C)C[C@H]2OCCCC[C@H](C)Oc3ccc(NS(=O)(=O)c4ccc(Cl)cc4)cc3C(=O)N([C@@H](C)CO)C[C@H]2C)cc1`, the cytotoxicity call is “inactive”.
The result for `O=C1C(CCS(=O)c2ccccc2)C(=O)N(c2ccccc2)N1c1ccccc1` (stereo not drawn) reads “inactive”; that for `Cc1noc(C)c1S(=O)(=O)N(C)C[C@H]1OCCCC[C@@H](C)Oc2ccc(NC(=O)Nc3ccc(C(F)(F)F)cc3)cc2C(=O)N([C@@H](C)CO)C[C@@H]1C`, “inactive”.
The result for `COc1ccc(CN(C)C[C@H]2Oc3ccc(NC(=O)Nc4cccc5ccccc45)cc3CC(=O)N([C@H](C)CO)C[C@H]2C)cc1` reads “active”; that for `O=C(Nc1ccc2c(c1)[C@@H]1C[C@H](CC(=O)N3CCc4ccccc4C3)O[C@H](CO)[C@@H]1O2)C1CCOCC1`, “inactive”; that for `O=C(C[C@@H]1C[C@@H]2c3cc(NS(=O)(=O)c4ccc(F)cc4)ccc3O[C@@H]2[C@H](CO)O1)NCc1ccccc1`, “inactive”.
For the compound `Cc1ccc(S(=O)(=O)N(C)C[C@@H]2OCCCC[C@@H](C)Oc3ccc(NC(=O)NC4CCCCC4)cc3C(=O)N([C@H](C)CO)C[C@@H]2C)cc1`, the cytotoxicity call was “inactive”.
For `C[C@@H]1CN([C@H](C)CO)C(=O)c2cc(NS(=O)(=O)c3ccc(Cl)cc3)ccc2O[C@@H](C)CCCCO[C@@H]1CN(C)Cc1ccc2c(c1)OCO2`, the cytotoxicity call is “inactive”.
The result for `Cc1noc(C)c1S(=O)(=O)N(C)C[C@H]1OCc2cn(nn2)CCCC(=O)N([C@H](C)CO)C[C@@H]1C` reads “inactive”; that for `COc1ccc(S(=O)(=O)N(C)C[C@@H]2OCCCC[C@H](C)Oc3ccc(NS(=O)(=O)c4ccc(Cl)cc4)cc3C(=O)N([C@@H](C)CO)C[C@@H]2C)cc1`, “active”.
Then `CC(=O)N[C@@H](Cc1ccccc1)C(=O)O`, with “inactive”; and `CC(=O)On1cc(F)c(=O)[nH]c1=O`, with “active”.
As for `CC(C)NC(=O)N(C)C[C@H]1OCCCC[C@H](C)Oc2ccc(NC(=O)Nc3ccccc3)cc2C(=O)N([C@H](C)CO)C[C@@H]1C`, the cytotoxicity call was “inactive”.
Then `O=C(NN1CCCCC1)c1nn(-c2ccc(Cl)cc2Cl)c(-c2ccc(C#Cc3ccc(C(F)(F)F)cc3)s2)c1CNS(=O)(=O)N1CCCC1`, with “inactive”; and `C[C@@H]1CN([C@@H](C)CO)C(=O)c2cc(NC(=O)Cn3cnnn3)ccc2O[C@H]1CN(C)Cc1ccc(C(F)(F)F)cc1`, with “inactive”; and `C[C@H](CO)N1C[C@H](C)[C@H](CN(C)Cc2ccncc2)Oc2ccc(NC(=O)c3ccncc3)cc2C1=O`, with “inactive”.
For `C[C@@H]1CN([C@H](C)CO)C(=O)c2cc(NS(=O)(=O)c3cn(C)cn3)ccc2O[C@@H](C)CCCCO[C@H]1CN(C)S(=O)(=O)c1ccc(F)cc1`, the cytotoxicity call was “inactive”.
As to `Nc1ncn(C(=O)c2ccccc2)n1`, the cytotoxicity call was “inactive”.
Then `CN1C[C@]2(CCN(C(=O)c3cn(CCN4CCNCC4)nn3)C2)OC1=O`, with “inactive”; and `C[C@@H]1CN([C@@H](C)CO)C(=O)c2cc(C3=CCCC3)cnc2O[C@H]1CN(C)S(=O)(=O)c1cn(C)cn1`, with “inactive”.
The result for `C[C@H]1CN([C@@H](C)CO)C(=O)c2c(c3ccccc3n2C)-c2ccccc2CO[C@H]1CN(C)CC1CCCCC1` reads “inactive”; that for `Cc1ccc(S(=O)(=O)Nc2ccc3c(c2)C(=O)N([C@H](C)CO)C[C@H](C)[C@@H](CN(C)C(=O)Nc2ccc4c(c2)OCO4)OCCCC[C@H](C)O3)cc1`, “inactive”; that for `C[C@@H]1CN([C@H](C)CO)C(=O)Cc2cc(NC(=O)Cc3cn(C)c4ccccc34)ccc2O[C@@H]1CN(C)C(=O)Nc1ccc(C(F)(F)F)cc1`, “inactive”.
Then `O=C1CC[C@@H](C(=O)O)N1`, with “inactive”; and `C[C@@H]1CN([C@@H](C)CO)C(=O)c2cc(NS(=O)(=O)c3cccs3)ccc2O[C@@H](C)CCCCO[C@H]1CN(C)S(=O)(=O)c1ccc(Cl)cc1`, with “active”; and `C[C@H]1CN([C@@H](C)CO)C(=O)c2cc(NC(=O)Nc3ccc(C(F)(F)F)cc3)ccc2O[C@H]1CN(C)Cc1ccccc1`, with “active”.
Consider `C[C@@H]1CN([C@H](C)CO)C(=O)c2cc(NS(=O)(=O)c3ccc(F)cc3)ccc2O[C@@H](C)CCCCO[C@@H]1CN(C)Cc1ccc2c(c1)OCO2`, for which the cytotoxicity call is “inactive”.
For the compound `Cc1noc(C)c1S(=O)(=O)Nc1ccc2c(c1)C(=O)N([C@H](C)CO)C[C@@H](C)[C@@H](CN(C)S(=O)(=O)c1ccccc1)O2`, the cytotoxicity call was “inactive”.
The result for `C[C@H](CO)N1C[C@H](C)[C@H](CN(C)Cc2ccc(Cl)c(Cl)c2)Oc2c(NC(=O)Nc3ccc(F)cc3)cccc2C1=O` reads “inactive”; that for `C[C@@H]1CN([C@H](C)CO)C(=O)c2cc(NS(=O)(=O)c3ccc(F)cc3)ccc2O[C@@H](C)CCCCO[C@H]1CN(C)Cc1ccc(Cl)c(Cl)c1`, “inactive”.
The result for `C[C@@H]1CCCCO[C@H](CN(C)C(=O)Nc2ccc(C(F)(F)F)cc2)[C@@H](C)CN([C@@H](C)CO)C(=O)c2cc(NC(=O)Nc3ccc(C(F)(F)F)cc3)ccc2O1` reads “inactive”; that for `CC(C)NCC(O)COc1cccc2ccccc12.Cl` (stereo not drawn), “active”.
Turning to `CC(C)NC(=O)Nc1ccc2c(c1)CC(=O)N([C@@H](C)CO)C[C@H](C)[C@@H](CN(C)S(=O)(=O)c1ccccc1)O2`, the cytotoxicity call was “inactive”.
The result for `C[C@@H]1CCCCO[C@@H](CN(C)Cc2ccc(Cl)c(Cl)c2)[C@H](C)CN([C@H](C)CO)C(=O)c2cc(N(C)C)ccc2O1` reads “active”; that for `C[C@@H]1CN([C@@H](C)CO)S(=O)(=O)c2ccc(-c3cccnc3)cc2O[C@@H]1CN(C)CC1CCOCC1`, “inactive”.
Then `C[C@H]1CN([C@@H](C)CO)C(=O)Cc2cc(NC(=O)Nc3cccc4ccccc34)ccc2O[C@H]1CN(C)C(=O)Nc1ccc(C(F)(F)F)cc1`, with “inactive”.

Values taken from the antibiotic and cytotoxicity screens of Wong et al. (2023).
